Compound activity: PubChem, National Center for Advancing Translational Sciences (NCATS)
SARS PLpro yeast: qHTS of Yeast-based Assay for SARS-CoV PLP. S. cerevisiae expressing SARS-CoV PLpro, growth rescue. AID 485353, 2010. 330,000 compounds, 0.19% hits. Potency, µM (doses to about 32.9 µM), without a hit: top-dose activity, positive = growth rescue, most hits filed as activators; calls by dose curve; note: 0% is about no effect; nearly all actives have a fitted effect of over 55% in size
Tb PYK inh: qHTS of Trypanosoma Brucei Inhibitors; Potency, µM (titrated, usually from 76.8 µM), for inactives: at the highest dose activity, negative = inhibition, most hits filed as inhibitors; 410,000 compounds, 0.12% hits; AID 624173, 2012; TbPYK enzyme, Kinase-Glo Plus ATP luminescence, 45 min; note: % is set by controls: 0 for no effect and ±100 for the full control effect; nearly all actives have a fitted effect of over 50% in size
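Enzyme and substrate buffer are dispensed first and compound is pin-transferred. ADP at 130 uM final then starts the reaction, which runs 45 min at room temperature. Detection reagent is added for 10 min before luminescence is imaged.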
RE007 growth inh: qHTS Assay for Inhibitors of the HIV-1 protein Vpr | 360,000 compounds, 0.21% hits | Potency, µM (top dose mostly 92.2 µM), for inactives: at the top dose activity change, negative = less growth, actives largely listed as inhibitors | S. pombe RE007 Vpr strain, BacTiter-Glo ATP luminescence, 24 h; active = well fitted falling curve with a large enough effect; inconclusive = small, poorly fitted or top-dose-only effect; inactive = no such curve, though single readings can be large or run the other way; note: % is set by controls: 0 for no effect and ±100 for the full control effect; nearly all actives have a fitted effect of over 50% in size
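Fission yeast RE007 carrying one integrated HIV-1 vpr copy, seeded at OD 0.01 in PMG+AL medium with 23 nL pinned compound. Grown 24 h at 30 degrees; viability read by BacTiter-Glo luminescence after 5 min.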
AmpC detergent: qHTS Inhibitors of AmpC Beta-Lactamase (assay with detergent); AmpC hydrolysis of nitrocefin, absorbance 480 nm, 0.01% Triton; Potency, µM (doses to about 114 µM), for inactives: top-dose activity change, negative = inhibition, actives largely listed as inhibitors; 370,000 compounds, 0.041% hits; AID 485294, 2010;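 note: 0% = no-compound wells and -100% = no-enzyme wells; nearly all actives have a fitted effect of over 25% in size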
Target sequence (P00811 whole entry, looked up): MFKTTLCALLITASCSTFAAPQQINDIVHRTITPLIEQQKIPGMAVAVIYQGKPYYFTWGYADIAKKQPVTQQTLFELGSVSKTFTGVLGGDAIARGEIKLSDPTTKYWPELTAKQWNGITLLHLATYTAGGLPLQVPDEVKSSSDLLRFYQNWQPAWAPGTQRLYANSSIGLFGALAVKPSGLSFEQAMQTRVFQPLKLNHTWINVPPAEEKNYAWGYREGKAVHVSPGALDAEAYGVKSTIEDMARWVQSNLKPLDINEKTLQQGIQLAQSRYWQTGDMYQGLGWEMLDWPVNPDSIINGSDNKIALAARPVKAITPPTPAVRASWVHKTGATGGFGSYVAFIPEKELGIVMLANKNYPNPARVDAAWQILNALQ
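AmpC (5.3 nM in the dispensed reagent) in 20 mM phosphate pH 7.0 with 0.01% (detergent screen) or 0.0001% Triton X-100 was preincubated with compounds for 15 min at room temperature. Nitrocefin was then added from an 800 uM solution, and hydrolysis was followed at 480 nm.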
AmpC inh no detg: qHTS Inhibitors of AmpC Beta-Lactamase (assay without detergent); P00811; Potency, µM (highest dose often 57.1 µM), for the others: at the top dose activity change, negative = inhibition, usual class: inhibitors; 330,000 compounds, 0.52% hits; AmpC nitrocefin hydrolysis, absorbance 480 nm, 0.0001% Triton;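 note: plate controls were no compound for no effect and no enzyme for full effect; nearly all actives have a fitted effect of over 20% in size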
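AmpC (5.3 nM in the dispensed reagent) in 20 mM phosphate pH 7.0 with 0.01% (detergent screen) or 0.0001% Triton X-100 was preincubated with compounds for 15 min at room temperature. Nitrocefin was then added from an 800 uM solution, and hydrolysis was followed at 480 nm.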
Sm TGR block: qHTS Assay for the Inhibitors of Schistosoma Mansoni Peroxiredoxins | Schistosoma mansoni thioredoxin glutathione reductase (TGR), Q962Y6 | AID 485364, 2010 | 360,000 compounds, 3% hits | purified TGR, DTNB reduction, TNB absorbance 405 nm | Potency, µM (doses to about 114 µM), for inactives: at the highest dose activity change, negative = inhibition, usual class: inhibitors; note: % is set by controls: 0 for no effect and ±100 for the full control effect; nearly all actives have a fitted effect of over 60% in size
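First, TGR (20 nM dispensed) and NADPH were mixed with compound. Second, a 15 min room-temperature incubation followed. Third, further NADPH and then DTNB were added to start the reaction. Finally, TNB absorbance was monitored kinetically.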
* marks the source's active call; other numbers are inactive results; [ ] = another dose, or the depositor's remark. An excerpt weighted towards active compounds, which were near 3.3% of everything screened. Unless noted, calls come from the whole dose curve; as a rule, active = well fitted curve in the direction sought with a large enough effect; inconclusive = small, poorly fitted or top-dose-only effect, or another doubt; inactive = no such curve, though single readings can be large; an effect the other way counts as inactive or inconclusive. Potency is the fitted concentration of half-maximal effect.

Results for O=C(CSc1nc2nccnc2c(=O)n1CCc1c[nH]c2ccccc12)Nc1ccc(F)cc1 ?
Tb PYK inh: 4%; AmpC detergent: 11%; Sm TGR block: -1%

Results for O=[N+]([O-])c1c(NCCCO)cc(Sc2ccc(Cl)cc2)c2nonc12 ?
SARS PLpro yeast: 12%; Tb PYK inh: 20%; RE007 growth inh: -12%; AmpC detergent: -8%; AmpC inh no detg: -2%; Sm TGR block: 5.6µM*

Results for CC(=O)c1ccc(NC(=O)c2sc(-n3nc(C)c(CCC(C)C)c3C)nc2C)cc1 ?
Tb PYK inh: -1%; AmpC detergent: -2%; Sm TGR block: -1%

Results for COc1ccc(CCNC(=O)C2CCCN(S(=O)(=O)c3ccc4c(c3)oc(=O)n4C)C2)cc1OC (stereo not given) ?
Tb PYK inh: -5%; AmpC detergent: -4%; Sm TGR block: -2%

How did CO/N=C/C(c1ccc(Cl)nc1)S(=O)(=O)c1ccccc1 (stereo not given) do in these assays?
SARS PLpro yeast: 1%; Tb PYK inh: -5%; RE007 growth inh: 1%; AmpC detergent: -4%; AmpC inh no detg: 0%; Sm TGR block: 22µM*

How did COc1cc2c(ccc3cc(OC)c(OC)c(O)c32)cc1O do in these assays?
SARS PLpro yeast: 1%; Tb PYK inh: -11%; RE007 growth inh: -2%; AmpC detergent: -2%; AmpC inh no detg: -53%; Sm TGR block: 45µM*

How did O=[N+]([O-])c1ccc(/C([O-])=C(/C(=S)NCc2ccco2)[n+]2ccccc2)cc1 do in these assays?
SARS PLpro yeast: -1%; Tb PYK inh: -18%; RE007 growth inh: -22%; AmpC detergent: 5%; AmpC inh no detg: -25%[11.4 µM]; Sm TGR block: 22µM*

What do the screens show for `COc1ccc(-c2nc3cc(C(C)C)ccc3o2)cc1NC(=O)c1ccccc1[N+](=O)[O-]`?
Tb PYK inh: 1%; AmpC detergent: 1%; Sm TGR block: 3%

Results for CCC(OC(=O)C(NC(=O)c1ccccc1)c1ccccc1)C(=O)Nc1cc(C)on1 (stereo not given) ?
SARS PLpro yeast: 22µM*; Tb PYK inh: 2%; RE007 growth inh: -1%; AmpC detergent: inconclusive; AmpC inh no detg: -14%; Sm TGR block: -4%

How did O=[N+]([O-])c1cccc(S(=O)(=O)N2CN(c3ccc(Br)cc3)c3nc4ccccc4nc32)c1 do in these assays?
SARS PLpro yeast: -9%; Tb PYK inh: 0%; RE007 growth inh: 10%; AmpC inh no detg: -25%

How did CCOc1cc(C2C(C(=O)OC)=C(C)N=C3SC(C)C(=O)N32)ccc1OC(C)=O (stereo not given) do in these assays?
SARS PLpro yeast: 2%; Tb PYK inh: 8%; RE007 growth inh: 0%; AmpC detergent: -15%; AmpC inh no detg: 34%; Sm TGR block: 0%

What do the screens show for `COc1ccc(N2CCN(S(=O)(=O)c3ccc4c(c3)CCCN4C(C)=O)CC2)cc1`?
Tb PYK inh: -12%; AmpC detergent: 2%; Sm TGR block: 5%

Results for O=C(CSCc1c(Cl)cccc1Cl)NN=C1CCCC1 ?
SARS PLpro yeast: -8%; Tb PYK inh: -2%; RE007 growth inh: -6%; AmpC detergent: 8%; AmpC inh no detg: -36%; Sm TGR block: 0%

What do the screens show for `COc1ccccc1NC(=O)CSc1oc(-c2ccc(F)cc2)nc1S(=O)(=O)c1ccc(Br)cc1`?
Tb PYK inh: -9%; AmpC detergent: 6%; Sm TGR block: 5%

Results for O=[N+]([O-])c1ccc(C=Nc2cccc3ccccc23)s1 ?
SARS PLpro yeast: -5%; Tb PYK inh: -13%; RE007 growth inh: 22µM*; AmpC detergent: -14%; AmpC inh no detg: -30%

How did Cc1ccc(S(=O)(=O)N2CCN(C(=O)CSc3ncc(C(F)(F)F)cc3Cl)CC2)cc1 do in these assays?
SARS PLpro yeast: 0%; Tb PYK inh: -7%; RE007 growth inh: 4%; AmpC detergent: 4%; AmpC inh no detg: 8%; Sm TGR block: 35µM*

Results for CN(C)c1ccc(NC(=O)c2ccc([N+](=O)[O-])cc2Cl)cc1 ?
SARS PLpro yeast: 16%; Tb PYK inh: 2%; RE007 growth inh: 6%; AmpC detergent: 100µM*; AmpC inh no detg: -14%; Sm TGR block: 0%

Results for Cc1ccc(C2CC(=O)N3CN(Cc4ccco4)CSC3=C2C#N)cc1 (stereo not given) ?
SARS PLpro yeast: 6%; Tb PYK inh: inconclusive; RE007 growth inh: -15%; AmpC detergent: inconclusive; AmpC inh no detg: -40%; Sm TGR block: 0%

What do the screens show for `Cc1cc(C)cc(Nc2ncnc3c2nc2n3CCCC2)c1`?
Tb PYK inh: -4%; AmpC detergent: 1%; Sm TGR block: 1%

Results for Cc1sc(NC(=O)c2ccccc2)c(C#N)c1-c1ccccc1 ?
SARS PLpro yeast: 10%; Tb PYK inh: -11%; RE007 growth inh: 0%; AmpC detergent: -14%; AmpC inh no detg: 25µM*; Sm TGR block: -3%

Results for COc1ccc([N+](=O)[O-])cc1NC(=O)Nc1ccccc1 ?
SARS PLpro yeast: 12%; Tb PYK inh: -6%; RE007 growth inh: 16%; AmpC detergent: 1%; AmpC inh no detg: -25%; Sm TGR block: 8%

Results for Cc1cc(C)nc(N2CCC(C(=O)NCCc3ccc(F)cc3)CC2)n1 ?
SARS PLpro yeast: -7%; Tb PYK inh: -2%; RE007 growth inh: -4%; AmpC detergent: inconclusive; AmpC inh no detg: -1%; Sm TGR block: 4%

Results for Cc1cccc(Nc2nnc(-c3ccc(C)c(S(=O)(=O)N4CCN(C)CC4)c3)c3ccccc23)c1 ?
Tb PYK inh: -3%; AmpC detergent: -3%; Sm TGR block: -4%

What do the screens show for `COc1cc(/C=N/N2C(=O)CSC2=S)ccc1O`?
SARS PLpro yeast: 16%[6.58 µM]; Tb PYK inh: -5%; RE007 growth inh: 1%; AmpC detergent: -7%; AmpC inh no detg: -31%; Sm TGR block: 5.6µM*

Results for CC(C)CCNC(=O)c1ccc2c(c1)NC(=O)C(CS(=O)(=O)Cc1cccc(Br)c1)N2 (stereo not given) ?
Tb PYK inh: -14%[15.4 µM]; AmpC detergent: 2%; Sm TGR block: 50µM*

How did O=C(COC(=O)c1ccccc1)NCc1ccco1 do in these assays?
SARS PLpro yeast: -1%; Tb PYK inh: -11%; RE007 growth inh: 7%; AmpC detergent: -14%; AmpC inh no detg: -42%; Sm TGR block: -1%[11.4 µM]

How did Cc1nc(NC(=O)c2ccccc2)sc1-c1csc(Nc2cccc(Cl)c2)n1 do in these assays?
SARS PLpro yeast: -2%; AmpC detergent: -12%; AmpC inh no detg: 14µM*; Sm TGR block: 10%
